Measured values taken from PubChem BioAssay.
The source made the active and inactive calls.

What was measured:
[1] = anti-His antibody binders, primary screen, artefact control for SMM control protein annotation, biochemical, small-molecule microarray, 635 nm fluorescence (AID 1128); settings: anti-His Alexa647 antibody binding, higher = more signal;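 further: score merges feature fluorescence with signal-to-noise for each printed compound spot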
[2] = tested on: Human papillomavirus type 1a E7 protein (residues 1-88); experiment: HPV1a E7 small-molecule binders, primary screen, biochemical, small-molecule microarray, residues 1-88, 635 nm (AID 1129); settings: small-molecule microarray binding, fluorescence 635 nm; higher = more signal
[3] = target: Focal adhesion kinase 1 (Homo sapiens) (UniProt Q05397); experiment: small-molecule microarray binders of FAK, primary screen, biochemical, 635/667 nm fluorescence, BSA, DTT (AID 1130); settings: PTK2 binding, 635 nm fluorescence, higher = more signal;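 further: composite of spot emission at 667 nm and signal to noise over triplicate slides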
Sequence of Focal adhesion kinase 1 (Homo sapiens) (Q05397 whole entry, looked up): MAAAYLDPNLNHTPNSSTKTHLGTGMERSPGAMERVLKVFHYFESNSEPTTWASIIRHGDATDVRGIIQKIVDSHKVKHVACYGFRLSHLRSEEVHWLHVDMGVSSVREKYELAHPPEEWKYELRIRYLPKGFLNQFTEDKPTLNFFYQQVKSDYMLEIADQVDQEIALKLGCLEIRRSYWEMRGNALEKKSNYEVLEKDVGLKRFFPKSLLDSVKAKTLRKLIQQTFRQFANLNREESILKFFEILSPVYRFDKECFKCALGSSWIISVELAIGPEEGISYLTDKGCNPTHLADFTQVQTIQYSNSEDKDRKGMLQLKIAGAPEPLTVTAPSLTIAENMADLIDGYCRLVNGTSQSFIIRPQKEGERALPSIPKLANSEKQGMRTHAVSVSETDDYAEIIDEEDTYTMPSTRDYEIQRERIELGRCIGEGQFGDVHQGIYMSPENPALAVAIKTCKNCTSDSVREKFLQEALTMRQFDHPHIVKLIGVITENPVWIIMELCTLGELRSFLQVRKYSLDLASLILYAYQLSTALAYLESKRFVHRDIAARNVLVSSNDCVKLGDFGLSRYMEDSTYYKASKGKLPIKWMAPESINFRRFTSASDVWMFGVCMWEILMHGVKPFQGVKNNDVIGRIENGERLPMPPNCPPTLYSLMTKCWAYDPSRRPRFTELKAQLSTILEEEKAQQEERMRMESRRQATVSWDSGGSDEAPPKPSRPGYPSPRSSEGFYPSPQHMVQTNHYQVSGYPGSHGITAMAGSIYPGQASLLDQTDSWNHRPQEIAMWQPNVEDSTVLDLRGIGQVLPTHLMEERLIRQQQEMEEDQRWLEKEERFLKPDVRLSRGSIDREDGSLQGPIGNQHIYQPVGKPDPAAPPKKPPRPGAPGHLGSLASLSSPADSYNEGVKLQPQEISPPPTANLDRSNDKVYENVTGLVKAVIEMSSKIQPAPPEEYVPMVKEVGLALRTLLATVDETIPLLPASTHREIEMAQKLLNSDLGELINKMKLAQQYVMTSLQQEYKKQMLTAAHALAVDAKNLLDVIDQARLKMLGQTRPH

[4] = tested on: Fibrinogen (Alexa647-labelled); experiment: fibrinogen binders on compound microarrays, profiling panel, artefact control for SMM control-protein annotation, biochemical, small-molecule microarray, 635/667 nm fluorescence (AID 1131); settings: fibrinogen-A647 binding fluorescence, higher = more signal;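 further: z-score merges 667 nm fluorescence with per-spot signal-to-noise over triplicate slides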
[5] = target: Follistatin (Homo sapiens) (UniProt P19883); experiment: follistatin binders on small-molecule microarrays, primary screen, biochemical, small-molecule microarray, 635/667 nm fluorescence (AID 1132); settings: FST binding, 635 nm fluorescence, higher = more signal
Sequence of Follistatin (Homo sapiens) (P19883 whole entry, looked up): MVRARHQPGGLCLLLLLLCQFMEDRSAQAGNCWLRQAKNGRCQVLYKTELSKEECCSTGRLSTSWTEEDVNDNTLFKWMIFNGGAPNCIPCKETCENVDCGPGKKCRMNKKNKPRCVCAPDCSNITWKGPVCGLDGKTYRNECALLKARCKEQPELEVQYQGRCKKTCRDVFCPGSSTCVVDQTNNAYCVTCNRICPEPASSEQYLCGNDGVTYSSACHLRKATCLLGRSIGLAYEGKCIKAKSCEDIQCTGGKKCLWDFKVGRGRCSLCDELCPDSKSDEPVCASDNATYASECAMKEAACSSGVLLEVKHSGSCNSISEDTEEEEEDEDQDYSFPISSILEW

[6] = target: Fibroblast growth factor 2 (Homo sapiens) (UniProt P09038); experiment: FGF2 binders on small-molecule microarrays, primary screen, biochemical, small-molecule microarray, 635/667 nm fluorescence (AID 1133); settings: small-molecule microarray binding, FGF2, fluorescence 635/667; higher = more signal
Sequence of Fibroblast growth factor 2 (Homo sapiens) (P09038 whole entry, looked up): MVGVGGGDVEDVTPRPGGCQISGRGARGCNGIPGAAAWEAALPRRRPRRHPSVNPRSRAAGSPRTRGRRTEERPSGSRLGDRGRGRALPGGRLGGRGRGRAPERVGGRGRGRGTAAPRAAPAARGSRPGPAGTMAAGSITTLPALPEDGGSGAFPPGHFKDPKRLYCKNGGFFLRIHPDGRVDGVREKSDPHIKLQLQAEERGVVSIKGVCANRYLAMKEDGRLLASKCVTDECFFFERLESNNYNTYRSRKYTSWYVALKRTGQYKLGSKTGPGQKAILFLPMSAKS

[7] = mitochondrial membrane potential change in A549 cells, profiling panel, cell-based, JC-1 fluorescence, basal, 24 h, 100 nL (AID 1138); settings: higher = more signal;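 further: A549 lung adenocarcinoma cells under basal conditions with no added stimulus; test concentration not given here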
Lefty1 = Lefty1 binders on small-molecule microarrays, primary screen, biochemical, small-molecule microarray, 635/667 nm fluorescence (AID 1139); settings: small-molecule microarray binding, fluorescence 635/667; higher = more signal
[8] = tested on: wheat germ agglutinin (Triticum aestivum), Alexa647-labelled; experiment: wheat germ agglutinin binders on compound microarrays, profiling panel, artefact control for SMM control-protein annotation, biochemical, small-molecule microarray, 635/667 nm fluorescence (AID 1140); settings: WGA-A647 binding, 635 nm fluorescence, higher = more signal;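 further: score merges 667 nm feature emission with signal to noise over triplicate slides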
[9] = target: Luciferin 4-monooxygenase (Photinus pyralis) (UniProt P08659); experiment: firefly luciferase enzyme inhibitors, primary screen, biochemical, luminescence, purified enzyme, 2006 set (AID 1141); settings: SteadyGlo luminescence, 30 min, higher = more signal, called active from +8 up or from −8 down;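 further: cell-free assay with purified firefly luciferase at 100 ng per well in PBS; test concentration not given here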
Sequence of Luciferin 4-monooxygenase (Photinus pyralis) (P08659 whole entry, looked up): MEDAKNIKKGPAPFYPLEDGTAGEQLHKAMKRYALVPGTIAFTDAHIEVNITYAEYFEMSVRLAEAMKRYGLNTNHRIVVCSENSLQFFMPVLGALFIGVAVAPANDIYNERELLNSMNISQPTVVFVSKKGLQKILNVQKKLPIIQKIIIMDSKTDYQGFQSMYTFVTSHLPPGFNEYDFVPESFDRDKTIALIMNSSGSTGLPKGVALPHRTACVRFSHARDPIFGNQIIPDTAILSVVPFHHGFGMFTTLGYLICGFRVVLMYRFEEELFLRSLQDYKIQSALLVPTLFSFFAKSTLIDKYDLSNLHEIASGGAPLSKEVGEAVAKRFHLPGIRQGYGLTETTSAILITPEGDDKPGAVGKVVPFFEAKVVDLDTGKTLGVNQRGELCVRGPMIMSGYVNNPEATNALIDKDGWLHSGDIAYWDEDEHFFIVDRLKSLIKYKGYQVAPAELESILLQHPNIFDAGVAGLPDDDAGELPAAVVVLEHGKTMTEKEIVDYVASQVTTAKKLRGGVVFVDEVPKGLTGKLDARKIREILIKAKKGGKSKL

| Structure (SMILES) | composite z-score [1] | composite z-score [2] | composite z-score [3] | composite z-score [4] | composite z-score [5] | composite z-score [6] | z-score [7] | composite z-score (Lefty1) | composite z-score [8] | z-score [9] |
| --- | --- | --- | --- | --- | --- | --- | --- | --- | --- | --- |
| C=C(COC)C(=O)CC[C@H](OC(=O)c1cccnc1)c1ccccc1OCCO | 1.12 | 1.16 | -0.0493 | 0.756 | 1.36 | 1.56 | -0.0406 | 1.47 | 0.18 | -2.36 (inactive) |
| NC(=O)NCC#Cc1ccc2c(c1)[C@]1(C(=O)N2)[C@H](C(=O)NC[C@H](O)c2ccccc2)[C@H]2C(=O)O[C@H](c3ccccc3)[C@H](c3ccccc3)N2[C@@H]1c1ccccc1OCCO | 0.441 | 1.18 | 0.32 | 0.946 | 1.05 | 0.54 | -1.17 | 0.28 | 0.25 | 0.649 (inactive) |
| [N-]=[N+]=NCc1ccccc1C[C@]1(C(=O)NCC(O)CO)COC(c2ccc(OCCCO)cc2)=N1 (stereo not given in full) | 1.41 | 1.2 | 1.98 | 0.0694 | 0.831 | -0.0586 | 1.18 | -0.683 | 0.964 | -0.0644 (inactive) |
| Cn1c2c(c3ccccc31)C(=O)C1NC2C=CC1(C)C(=O)OCc1ccccc1 (stereo not given) | 0.262 | 0.291 | 0.0584 | 0.351 | -2.07 | -2.05 | -0.591 | -1.82 | 0.757 | 1.15 (inactive) |
| CN1C(=O)C2C=CC(C(O)c3ccccc3)N(NC(=O)OC(C)(C)C)C2C1=O (stereo not given) | 0.884 | 1.12 | 0.164 | 0.513 | -0.0714 | -0.27 | -0.165 | -0.525 | 1.05 | 0.22 (inactive) |
| COc1ccc([Si](C)(C)[C@@H]2[C@@H](CCn3cc([C@H](O)c4ccccc4)nn3)O[C@]3(C(=O)N(C)c4ccccc43)[C@H]2C)cc1 | 0.214 | 0.991 | 0.227 | -0.892 | 0.0274 | 0.283 | -0.0374 | 0.57 | 0.0783 | 0.431 (inactive) |
| O=C1O[C@H](c2ccccc2)[C@H](c2ccccc2)N2[C@H]1[C@@H](C(=O)N1CCCCCCC1)[C@]1(C(=O)Nc3ccc(C#CC4=CCCCC4)cc31)[C@H]2c1ccc(O)cc1 | 3.04 | 1.36 | 5.6 | 0.535 | 1.56 | 1.22 | -0.233 | 1.82 | 1.81 | 0.289 (inactive) |
| CCCC[C@H]1OB(O)C[C@H]2C1=C(COc1ccccc1)C[C@H]1C(=O)N(Cc3ccccc3)C(=O)[C@H]12 | 0.755 | 0.692 | 0.314 | 0.817 | 0.512 | 0.291 | 0.742 | 0.872 | 0.571 | 0.258 (inactive) |
| [N-]=[N+]=NCc1ccccc1C[C@]1(C(=O)NCCN2CCOCC2)N=C(c2ccc(OCCCO)cc2)O[C@H]1c1ccccc1CN=[N+]=[N-] | 1.09 | 1.21 | 1.43 | 0.99 | 1.11 | 0.783 | 0.963 | 0.886 | 0.495 | 0.203 (inactive) |
| C=CC[C@@]1(C(=O)OC)N=C(c2ccc(OCCCO)cc2)O[C@@H]1c1ccccc1CN=[N+]=[N-] | 0.78 | 0.996 | 0.242 | 0.0758 | 1.05 | 0.0452 | 0.00108 | 0.543 | -0.0321 | 0.668 (inactive) |
| CCCCCCCCCCC(O)C1C=CC2C(=O)N(c3ccccc3)C(=O)C2N1Nc1ccc([N+](=O)[O-])cc1 (stereo not given) | 0.774 | 1.22 | 0.525 | 0.992 | 0.8 | 0.378 | 2.09 | 0.371 | 0.56 | 1.86 (inactive) |
| [N-]=[N+]=Nc1ccccc1[C@H]1OC(c2ccc(OCCCO)cc2)=N[C@@]1(CCS(=O)(=O)c1ccccc1)C(=O)N1CCOCC1 | 2.83 | 1.26 | 1.32 | 1 | 1.3 | 1.73 | -0.218 | 0.225 | 1.47 | -15 (active) |
| O=S(=O)(NCCCO)c1ccc(Br)cc1 | 0.309 | 0.918 | 0.0087 | -0.088 | 1.17 | 0.663 | 0.802 | -0.0569 | 0.54 | -0.0622 (inactive) |
| C=CC[C@@]1(C(=O)NCCN2CCOCC2)N=C(c2ccc(OCCCO)cc2)O[C@@H]1c1ccccc1CN=[N+]=[N-] | 2.83 | 1.23 | 0.269 | 0.216 | 0.898 | -0.224 | 0.127 | -0.0903 | 1 | -3.74 (inactive) |
| Cc1ccc(S[C@]2(C(=O)NCC(C)C)CC(=O)N(Cc3ccccc3)[C@@H]2c2ccc(CO)cc2)cc1 | -0.549 | -0.467 | -0.0956 | -1.2 | -0.795 | -0.42 | -0.254 | -1.4 | -0.282 | -0.766 (inactive) |
| CN(C)CCCC[C@@H]1NC(=O)[C@@H]2C[C@H](C(=O)NCCCCCN)[C@H](c3ccc(O)cc3)N2C1=O | 0.637 | 0.732 | 0.91 | 0.502 | -0.126 | -0.585 | 0.393 | -0.318 | 1.09 | -0.806 (inactive) |
